# Measured values as given in PMC5540273 (PLoS ONE, 2017).
# Like-named read-outs stand apart in the source and are kept apart here.
# Columns and labels:
# [1] = test system: BTK; conditions: concentration: 1 μM, replicates: in singlicate; n = 1
# [2] = test system: BUB1; conditions: concentration: 1 μM, replicates: in singlicate; n = 1
# [3] = test system: CAMK1B; conditions: concentration: 1 μM, replicates: in singlicate; n = 1
# [4] = test system: CAMK1D; conditions: concentration: 1 μM, replicates: in singlicate; n = 1
# [5] = test system: CAMK1G; conditions: concentration: 1 μM, replicates: in singlicate; n = 1
# [6] = test system: CAMK1; conditions: concentration: 1 μM, replicates: in singlicate; n = 1
# [7] = test system: CAMK2A; conditions: concentration: 1 μM, replicates: in singlicate; n = 1
# [8] = test system: CAMK2B; conditions: concentration: 1 μM, replicates: in singlicate; n = 1
# [9] = test system: CAMK2D; conditions: concentration: 1 μM, replicates: in singlicate; n = 1
# [10] = test system: CAMK2G; conditions: concentration: 1 μM, replicates: in singlicate; n = 1
# [11] = test system: CAMK4; conditions: concentration: 1 μM, replicates: in singlicate; n = 1
# [12] = test system: CAMKK1; conditions: concentration: 1 μM, replicates: in singlicate; n = 1
# [13] = test system: CAMKK2; conditions: concentration: 1 μM, replicates: in singlicate; n = 1
# [14] = test system: CASK; conditions: concentration: 1 μM, replicates: in singlicate; n = 1
# [15] = test system: T1, CDC2L1; conditions: concentration: 1 μM, replicates: in singlicate; n = 1
# T1 construct: gene CDK11B
# [16] = test system: CDC2L2; conditions: concentration: 1 μM, replicates: in singlicate; n = 1
# [17] = test system: T2, CDC2L5; conditions: n = 1
# T2 construct: gene CDK13
# [18] = test system: T3, CDK11; conditions: concentration: 1 μM, replicates: in singlicate; n = 1
# T3 construct: gene CDK19
# [19] = test system: CDK2; conditions: concentration: 1 μM, replicates: in singlicate; n = 1
# [20] = test system: CDK3; conditions: concentration: 1 μM, replicates: in singlicate; n = 1
# [21] = concentration: 1 μM, replicates: in singlicate
# 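Further: KINOMEscan kinase panel screen.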
structure (smiles),measurement,setting,value
COc1ccc(CSc2nnc(-c3ccc4c(c3)CCO4)o2)cc1,%Inh,[1],0%
same,%Inh,[2],0%
same,%Inh,[3],0%
same,%Inh,[4],0%
same,%Inh,[5],9%
same,%Inh,[6],0%
same,%Inh,[7],0%
same,%Inh,[8],0%
same,%Inh,[9],0%
same,%Inh,[10],0%
same,%Inh,[11],0%
same,%Inh,[12],1%
same,%Inh,[13],15%
same,%Inh,[14],0%
same,%Inh,[15],0%
same,%Inh,[16],0%
same,%Inh,[17]; [21],90%
same,%Inh,[18],0%
same,%Inh,[19],0%
same,%Inh,[20],0%
CS(=O)(=O)Cc1ccc(Nc2nccc(-c3c(-c4cccc(NC(=O)C5CCCCC5)c4)nn4ncccc34)n2)cc1 [GSK350559],%Inh,[1],0%
same,%Inh,[2],98.7%
same,%Inh,[3],0%
same,%Inh,[4],0%
same,%Inh,[5],0%
same,%Inh,[6],0%
same,%Inh,[7],15%
same,%Inh,[8],8%
same,%Inh,[9],0%
same,%Inh,[10],0%
same,%Inh,[11],0%
same,%Inh,[12],0%
same,%Inh,[13],0%
same,%Inh,[14],34%
same,%Inh,[15],0%
same,%Inh,[16],27%
same,%Inh,[17]; 1 µM,30%
same,%Inh,[18],0%
same,%Inh,[19],0%
same,%Inh,[20],0%
Nc1cccc(-c2ccc3c(N)n[nH]c3c2)n1 [GSK2192730],%Inh,[1],0%
same,%Inh,[2],0%
same,%Inh,[3],0%
same,%Inh,[4],30%
same,%Inh,[5],9%
same,%Inh,[6],29%
same,%Inh,[7],0%
same,%Inh,[8],0%
same,%Inh,[9],20%
same,%Inh,[10],31%
same,%Inh,[11],0%
same,%Inh,[12],27%
same,%Inh,[13],22%
same,%Inh,[14],14%
same,%Inh,[15],0%
same,%Inh,[16],22%
same,%Inh,[17]; [21],0%
same,%Inh,[18],3%
same,%Inh,[19],0%
same,%Inh,[20],7%
CSc1ccc(-c2nc3n(c2-c2ccncc2)CCC3)cc1 [SKF-105561],%Inh,[1],0%
same,%Inh,[2],90%
same,%Inh,[3],0%
same,%Inh,[4],15%
same,%Inh,[5],0%
same,%Inh,[6],0%
same,%Inh,[7],0%
same,%Inh,[8],0%
same,%Inh,[9],0%
same,%Inh,[10],0%
same,%Inh,[11],30%
same,%Inh,[12],0%
same,%Inh,[13],0%
same,%Inh,[14],3%
same,%Inh,[15],15%
same,%Inh,[16],24%
same,%Inh,[17]; [21],30%
same,%Inh,[18],0%
same,%Inh,[19],0%
same,%Inh,[20],0%
c1ccc(-c2ccnc3[nH]ccc23)cc1 [SB-693578],%Inh,[1],0%
same,%Inh,[2],58%
same,%Inh,[3],11%
same,%Inh,[4],9%
same,%Inh,[5],15%
same,%Inh,[6],14%
same,%Inh,[7],0%
same,%Inh,[8],15%
same,%Inh,[9],31%
same,%Inh,[10],21%
same,%Inh,[11],0%
same,%Inh,[12],10%
same,%Inh,[13],11%
same,%Inh,[14],26%
same,%Inh,[15],0%
same,%Inh,[16],6%
same,%Inh,[17]; [21],0%
same,%Inh,[18],20%
same,%Inh,[19],0%
same,%Inh,[20],2%
NS(=O)(=O)c1cccc(N/C=C2\C(=O)Nc3ccc(S(=O)(=O)Cc4c(Cl)cccc4Cl)cc32)c1 [GSK398099],%Inh,[1],0%
same,%Inh,[2],34%
same,%Inh,[3],23%
same,%Inh,[4],17%
same,%Inh,[5],26%
same,%Inh,[6],27%
same,%Inh,[7],0%
same,%Inh,[8],0%
same,%Inh,[9],26%
same,%Inh,[10],16%
same,%Inh,[11],0%
same,%Inh,[12],72%
same,%Inh,[13],60%
same,%Inh,[14],27%
same,%Inh,[15],0%
same,%Inh,[16],9%
same,%Inh,[17]; [21],0%
same,%Inh,[18],0%
same,%Inh,[19],0%
same,%Inh,[20],24%
CC(=O)c1c(C)c2cnc(Nc3ccn(C)n3)nc2n(C2CCCC2)c1=O,%Inh,[1],0%
same,%Inh,[2],2%
same,%Inh,[3],8%
same,%Inh,[4],0%
same,%Inh,[5],1%
same,%Inh,[6],0%
same,%Inh,[7],0%
same,%Inh,[8],0%
same,%Inh,[9],13%
same,%Inh,[10],9%
same,%Inh,[11],0%
same,%Inh,[12],7%
same,%Inh,[13],13%
same,%Inh,[14],12%
same,%Inh,[15],0%
same,%Inh,[16],100%
same,%Inh,[17]; [21],0%
same,%Inh,[18],2%
same,%Inh,[19],3%
same,%Inh,[20],0%
COc1ccc(CSc2nnc(-c3ccc4ncsc4c3)o2)cc1C(F)(F)F,%Inh,[1],0%
same,%Inh,[2],0%
same,%Inh,[3],0%
same,%Inh,[4],23%
same,%Inh,[5],2%
same,%Inh,[6],1%
same,%Inh,[7],0%
same,%Inh,[8],0%
same,%Inh,[9],0%
same,%Inh,[10],0%
same,%Inh,[11],0%
same,%Inh,[12],0%
same,%Inh,[13],0%
same,%Inh,[14],10%
same,%Inh,[15],0%
same,%Inh,[16],0%
same,%Inh,[17]; [21],35%
same,%Inh,[18],37%
same,%Inh,[19],1%
same,%Inh,[20],0%
